According to PubChem BioAssay (NCI):
Compounds without any hit were thinned out: in the full panel of roughly 83,000, 20% have a hit.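 96-well plates, one dose, 48 hours. Percent growth reported; active if below 10.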 Values without a mark were called inactive. Activity calls are given as the source filed them.

What was measured:
Experiment in all cases: NCI-60 one-dose screen, 48 h (100 = growth as untreated, 0 = no growth, -100 = all killed)
Settings in all cases: 10 µM unless noted
[1] = test system: T-47D breast
[2] = test system: BT-549 breast
[3] = test system: MDA-MB-435 melanoma
[4] = test system: SW-620 colon
[5] = test system: MCF7 breast
[6] = test system: HCT-116 colon
[7] = test system: HCC-2998 colon
[8] = test system: KM12 colon

## CCN1C(=O)N[C@H]2[C@@H]3NC(=O)c4ccc(Cl)n4[C@@H]3C[C@]21O
[1]
  growth: -7.84% (active)
[2]
  growth: -23.4% (active)
[3]
  growth: 0.981% (active)
[4]
  growth: 3.96% (active)
[5]
  growth: 1.38% (active)
[6]
  growth: 0.673% (active)
[7]
  growth: 2.42% (active)
[8]
  growth: 5.68% (active)

## CCC1CCc2nc3sc(C(=O)Nc4ccccc4F)c(N)c3cc2C1 (stereo not given)
[1]
  growth: 87.4%
[2]
  growth: 76%
[3]
  growth: -15.5% (active)
[4]
  growth: 36.4%
[5]
  growth: 18.9%
[6]
  growth: 63.8%
[7]
  growth: 91.6%
[8]
  growth: 35.3%

## COc1cccc(/C=C/C(=O)c2sc(Nc3ccc(O)cc3)nc2C)c1
[1]
  growth: 90.8%
[2]
  growth: 14.6%
[3]
  growth: 88.4%
[4]
  growth: 110%
[5]
  growth: 72.2%
[6]
  growth: 87.4%
[7]
  growth: 105%
[8]
  growth: 78.4%

## COc1cc(NC(=O)CCl)ccc(=O)c1
[1]
  growth: 67.1%
[2]
  growth: 58.9%
[3]
  growth: 69.8%
[4]
  growth: 69.8%
[5]
  growth: 56.8%
[6]
  growth: 62.6%
[7]
  growth: 105%
[8]
  growth: 89.6%

## COC(=O)CC/C(C)=N\Nc1ccc([N+](=O)[O-])cc1
[1]
  growth: 42%
[2]
  growth: 89.1%
[3]
  growth: 31.7%
[4]
  growth: 54.4%
[5]
  growth: 77.1%
[6]
  growth: 54.1%
[7]
  growth: 66.1%
[8]
  growth: 24.3%

## O=C(CN1CCOCC1)Nc1ccc(-c2nc3ccccc3s2)cc1
[1]
  growth: 93.3%
[2]
  growth: 104%
[3]
  growth: 108%
[4]
  growth: 108%
[5]
  growth: 48.8%
[6]
  growth: 96.1%
[7]
  growth: 88%
[8]
  growth: 107%

## O=C1Nc2cc(Cl)ccc2Oc2cc(Oc3ccccc3)ccc21
[1]
  growth: 48.5%
[2]
  growth: 56.4%
[3]
  growth: -3.81% (active)
[4]
  growth: 16.6%
[5]
  growth: 29%
[6]
  growth: 27.8%
[7]
  growth: 60.6%
[8]
  growth: 20%

## Cc1nn(-c2ccc(Cl)cc2)c(=O)n1CCOc1ccccc1Cl
[1]
  growth: 79.5%
[2]
  growth: 94.4%
[3]
  growth: 107%
[4]
  growth: 103%
[5]
  growth: 98.3%
[6]
  growth: 74%
[7]
  growth: 106%
[8]
  growth: 101%

## O=C(c1c[nH]c2ccccc12)C(Sc1nc2ccccc2c(=O)[nH]1)c1ccccc1 (stereo not given)
[1]
  growth: 81%
[2]
  growth: 87.2%
[3]
  growth: 115%
[4]
  growth: 110%
[5]
  growth: 101%
[6]
  growth: 95.1%
[7]
  growth: 112%
[8]
  growth: 106%

## CSc1nc(-c2cc3ccccc3o2)cc(-c2ccc(Cl)cc2)c1C#N
[1]
  growth: 24.7%
[2]
  growth: 115%
[3]
  growth: 111%
[4]
  growth: 71.1%
[5]
  growth: 14%
[6]
  growth: 58.8%
[7]
  growth: 85.6%
[8]
  growth: 40.4%

## COc1ccc(C2CC(=O)Nc3c2c(C)nn3-c2nc3ccccc3[nH]2)cc1OC (stereo not given)
[1]
  growth: 65.7%
[2]
  growth: 75.5%
[3]
  growth: 24.7%
[4]
  growth: 78.3%
[5]
  growth: 46.4%
[6]
  growth: 17.4%
[7]
  growth: 96.5%
[8]
  growth: 82.6%

## COc1cc(OC)c(C(=O)/C=C/c2ccc(C#N)cc2)c(OC)c1
[1]
  growth: 18.5%
[2]
  growth: -7.5% (active)
[3]
  growth: 5.64% (active)
[4]
  growth: 9.15% (active)
[5]
  growth: 13.8%
[6]
  growth: 10.2%
[7]
  growth: 36.8%
[8]
  growth: 7.74% (active)

## CSc1ccccc1C#C/C=C\C#Cc1ccccc1N1CCCCC1=O
[1]
  growth: 95.1%
[2]
  growth: 92.1%
[3]
  growth: 107%
[4]
  growth: 100%
[5]
  growth: 94.9%
[6]
  growth: 95%
[7]
  growth: 99.9%
[8]
  growth: 114%

## CC(Br)C(Br)c1cc2c(cc1Br)OCO2 (stereo not given)
[1]
  growth: 73.7%
[2]
  growth: 100%
[3]
  growth: 97.9%
[4]
  growth: 109%
[5]
  growth: 93.9%
[6]
  growth: 88.5%
[7]
  growth: 96%
[8]
  growth: 103%

## COc1cc(NCCCN=C(N)NC(N)=NC(C)C)c2ncccc2c1
[1]
  growth: -2.75% (active)
[2]
  growth: 65.1%
[3]
  growth: 96.9%
[4]
  growth: 86.6%
[5]
  growth: -52.9% (active)
[6]
  growth: 17.3%
[7]
  growth: 55.8%
[8]
  growth: 30.6%

## CC(C)CCC[C@@H](C)[C@H]1CC[C@H]2[C@@H]3CC[C@H]4C/C(=N/O)CC[C@]4(C)[C@H]3CC[C@]12C
[1]
  growth: 103%
[2]
  growth: 108%
[3]
  growth: 103%
[4]
  growth: 97.9%
[5]
  growth: 103%
[6]
  growth: 109%
[7]
  growth: 86.3%
[8]
  growth: 108%

## COc1ccc(/C(=N/O)c2cc(F)c(F)c(OC)c2F)cc1O
[1]
  growth: 28.4%
[2]
  growth: 33.5%
[3]
  growth: -35.7% (active)
[4]
  growth: 15.2%
[5]
  growth: 18.7%
[6]
  growth: 15.6%
[7]
  growth: 42.7%
[8]
  growth: 29.3%

## CN1C(=O)[C@H]2c3c1cccc3[C@@]13NC(=O)O[C@H]1[C@H](CCC3(C)C)C2(C)C
[1]
  growth: 87.8%
[2]
  growth: 102%
[3]
  growth: 102%
[4]
  growth: 114%
[5]
  growth: 99.7%
[6]
  growth: 103%
[7]
  growth: 106%
[8]
  growth: 103%

## CC(C)(C)c1cc(-c2nc3ccc(N4CCN(CCO)CC4)cc3[nH]2)cc(C(C)(C)C)c1O
[1]
  growth: 60.6%
[2]
  growth: 92%
[3]
  growth: 6.38% (active)
[4]
  growth: 9.88% (active)
[5]
  growth: 35.6%
[6]
  growth: 25.3%
[7]
  growth: 12.9%
[8]
  growth: 18.2%

## Cn1c(-c2nonc2NC(=O)c2ccc(F)cc2)nc2ccccc21
[1]
  growth: 96.5%
[2]
  growth: 109%
[3]
  growth: 107%
[4]
  growth: 105%
[5]
  growth: 89.1%
[6]
  growth: 106%
[7]
  growth: 100%
[8]
  growth: 103%

## CCC(=O)Oc1ccc2c(c1)CC[C@@H]1[C@@H]2CC[C@]2(C)C[C@H](OC(=O)CC)C[C@@H]12
[1]
  growth: 83.7%
[2]
  growth: 60.1%
[3]
  growth: 0.38% (active)
[4]
  growth: 48.2%
[5]
  growth: 68.5%
[6]
  growth: 50.5%
[7]
  growth: 85%
[8]
  growth: 53.5%

## O=C1c2ccccc2C(=O)c2c(N=Nc3sc(=O)[nH]c3S)cccc21
[1]
  growth: 82.4%
[2]
  growth: 109%
[3]
  growth: 100%
[4]
  growth: 90%
[5]
  growth: 72%
[6]
  growth: 95.7%
[7]
  growth: 102%
[8]
  growth: 90.3%

## CN(C)C/C=C/C(=O)Nc1cc2c(Nc3cccc(Cl)c3F)ncnc2cc1OCCOC(F)F
[1]
  growth: -4.28% (active)
[2]
  growth: 41%
[3]
  growth: 15.4%
[4]
  growth: 31%
[5]
  growth: 35.1%
[6]
  growth: 25.7%
[7]
  growth: 68.3%
[8]
  growth: 80.7%

## CC/C=C\C/C=C\C[C@H]1C/C=C2/C(=O)C=C[C@H]2C/C=C\CCC(=O)O1
[1]
  growth: 12.9%
[2]
  growth: -7.41% (active)
[3]
  growth: 3.37% (active)
[4]
  growth: -4.82% (active)
[5]
  growth: 20%
[6]
  growth: -63.4% (active)
[7]
  growth: -59.2% (active)
[8]
  growth: -34.5% (active)

## COc1cc(C2C=C(C)N=C3SC=C(C)N32)cc(OC)c1OC (stereo not given)
[1]
  growth: 7.98% (active)
[2]
  growth: -49.9% (active)
[3]
  growth: -33.3% (active)
[4]
  growth: -44.5% (active)
[5]
  growth: -14.8% (active)
[6]
  growth: -67.5% (active)
[7]
  growth: -90.5% (active)
[8]
  growth: -77% (active)

## COc1cc(Cn2c(-c3nonc3N)nc3ccccc32)ccc1C
[1]
  growth: 37.2%
[2]
  growth: 66.9%
[3]
  growth: -30.6% (active)
[4]
  growth: 31.2%
[5]
  growth: 20.7%
[6]
  growth: 20.3%
[7]
  growth: 23.5%

## CCCCOc1nc2c(C)cccc2cc1C1CNC(=O)c2ccccc2N1 (stereo not given)
[1]
  growth: 58.4%
[2]
  growth: 74.5%
[3]
  growth: 4.51% (active)
[4]
  growth: 42.3%
[5]
  growth: 15.8%
[6]
  growth: 45.9%
[7]
  growth: 101%
[8]
  growth: 56.4%

## CCN(C(=O)c1cc2ncccc2[nH]1)[C@H]1CCC[C@@H](NCc2cccc(F)c2)C1
[1]
  growth: 78.1%
[2]
  growth: 104%
[3]
  growth: 97.4%
[4]
  growth: 98.5%
[5]
  growth: 95.7%
[6]
  growth: 111%
[7]
  growth: 91.6%
[8]
  growth: 97.3%

## N#Cc1ncc(-c2ccc(F)c(F)c2F)c(NC2CCCCCC2)n1
[1]
  growth: 62.7%
[2]
  growth: 71%
[3]
  growth: 96%
[4]
  growth: 98%
[5]
  growth: 83.5%
[6]
  growth: 72.6%
[7]
  growth: 95.8%
[8]
  growth: 74%

## COc1ccc(/C=C/c2nc(N3CCOCC3)c3cc(F)c(F)cc3n2)cc1OC
[1]
  growth: 6.31% (active)
[2]
  growth: 33.4%
[3]
  growth: 15.8%
[4]
  growth: 55.5%
[5]
  growth: 15.9%
[6]
  growth: 38.7%
[7]
  growth: 38.2%
[8]
  growth: 28.1%

## O=[N+]([O-])c1cc(S(=O)(=O)OCC2CO2)ccc1Cl (stereo not given)
[1]
  growth: 77.1%
[2]
  growth: 91.3%
[3]
  growth: 97.7%
[4]
  growth: 41.2%
[5]
  growth: 75.5%
[6]
  growth: 54%
[7]
  growth: 107%
[8]
  growth: 82.6%

## O=C(CCl)NCCNc1nccc(Nc2ccc(S(=O)(=O)Nc3ccccn3)cc2)n1
[1]
  growth: 9.1% (active)
[2]
  growth: -5.35% (active)
[3]
  growth: 7.62% (active)
[4]
  growth: 8.07% (active)
[5]
  growth: 11%
[6]
  growth: -44.6% (active)
[7]
  growth: 99.7%
[8]
  growth: 34%
